Bioassay records as filed in PubChem BioAssay.
The list is not random: actives were taken first. Their share in the collection is about 2.5%.
TROY NFkB inh = inhibitors of TROY-dependent NF-kB signaling. Q293 LMP1-TROYcd NF-kB luciferase reporter, 4 h. inhibition, % at 10 µM. 0.98% of 360,000 active. AID 1347056;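 active = compounds whose plate-normalised and pattern-corrected inhibition of the luciferase reporter signal at the single screening dose is 50% or more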
LGR2 inh = Drosophila LGR2 receptor signaling inhibition. HEK293 LGR2, CRE-luciferase, bursicon-stimulated, 4 h. inhibition, % at 9.99 µM. 0.35% of 380,000 active. AID 720647;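 active = drop in luminescence signal, shown as inhibition above about 50% in the replicate tests, limit read from the data, passing the limit was not always enough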;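 also: agonist challenge used bursicon conditioned medium at about half maximal strength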
LMP1 NFkB inh = reduces LMP1-driven NF-kappaB luciferase signal; LMP1-induced NF-kappaB luciferase reporter cells, luminescence; 0.69% of 350,000 active; inhibition, % at 12.5 µM; in the data active = inhibition above about 41%;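 also: 0% = neutral control wells and 100% = reference inhibitor control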
TWEAK Fn14 block = TWEAK-Fn14 signaling inhibition. 2% of 360,000 active. TWEAK-stimulated Fn14 reporter cells, luciferase luminescence, 8 h. inhibition, % at 10 µM; in the data active = inhibition above about 50%
EWS-Fli inh = blocks EWS/Fli oncoprotein-driven transcription; A673 NR0B1-luciferase reporter, viability-normalised; inhibition, % at 12.6 µM; 0.67% of 350,000 active; AID 651661;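 active = mean inhibition of at least 50% after viability correction, with every replicate also passing that limit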;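 also: firefly luciferase signal divided by Alamar Blue viability fluorescence both relative to DMSO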
An asterisk follows results filed as active; ? = inconclusive; nt = not tested or not shown.

SMILES	TROY NFkB inh	LGR2 inh	LMP1 NFkB inh	TWEAK Fn14 block	EWS-Fli inh
CCOc1ccc(Br)cc1S(=O)(=O)Nc1ccc(C(=O)OCC(=O)N(C)c2ccccc2)cc1	-8	-1	1	11	nt
O=C(Nc1cccc(-c2nc3ccccc3s2)c1)c1ccc2c(c1)OCO2	-22	10	-1	16	-29
CC(C)CN(C(=O)CN1CCCCCC1)c1c(N)n(CC(C)C)c(=O)[nH]c1=O	20	3	2	9	-10
CN=C1S/C(=C\c2ccc(O)c(Br)c2)C(=O)N1C	-5	-33	45*	42	6
Cc1ccc(S(=O)(=O)Nc2ccc3c(c2)C(=O)N([C@@H](C)CO)C[C@H](C)[C@H](CN(C)CC2CCCCC2)OCCCC[C@H](C)O3)cc1	nt	11	nt	nt	16
O=C(NC1=NCCS1)c1cc2ccccc2o1	20	nt	?	82*	nt
O=C(O)c1cc(O)ccc1NC(=O)C(c1ccccc1)c1ccccc1	61*	4	9	110*	6
O=C(O)CC/C(=C\c1ccc(N2CCCC2)c([N+](=O)[O-])c1)c1nc2ccccc2s1	25	-27	-8	4	9
C[C@@H](C(=O)Nc1ccc2c(c1)OCO2)n1c(=O)[nH]c2ccccc2c1=O	2	19	-3	-5	nt
C[C@@H]1CN([C@H](C)CO)C(=O)c2cc(NC(=O)Nc3ccc(C(F)(F)F)cc3)ccc2O[C@@H](C)CCCCO[C@H]1CN(C)Cc1ccccc1	nt	9	nt	nt	77*
O=C(NC1CCCC1)N1CC(=O)N2[C@H](CO)[C@@H](c3ccc(-c4cccnc4)cc3)[C@@H]2C1	nt	-7	nt	nt	2
NCCOc1ccccc1-c1ccccc1	0	nt	-3	25	nt
O=C(C[C@@H]1C=C[C@@H](NC(=O)c2cccc(F)c2)[C@H](CO)O1)NCc1ccc(Oc2ccccc2)cc1	nt	0	nt	nt	7
Cc1ccc(-n2cc(C(=O)c3ccccc3O)cn2)cc1	47	nt	78*	83*	nt
C[C@@H]1CN([C@H](C)CO)C(=O)Cc2cc(NS(=O)(=O)c3ccccc3)ccc2O[C@@H]1CN(C)S(C)(=O)=O	nt	-9	nt	nt	-6
NC(=O)NC(Cc1ccccc1)c1ccccc1 (stereo not given)	10	-10	3	1	4
CCn1c2ccccc2c2cc(/C=N/n3cnnc3)ccc21	46	nt	83*	-45	nt
Cc1ccnc(N/C=C(/NC(=O)c2ccccc2)C(=O)NN)n1	8	-28	5	-5	1
CCCN1C[C@@H](C)[C@H](OC)CN(C)C(=O)c2cc(NC(=O)c3ccc4c(c3)OCO4)ccc2OC[C@H]1C	nt	10	nt	nt	11
Cn1c(=O)c2c(nc(Oc3ccc4ccccc4c3)n2C)n(C)c1=O	26	21	22	51*	nt
CCCCN(C=O)c1c(CC)nc2c(OCCOc3ccc(F)cc3)cccn12	0	21	nt	63*	9
Cc1ccccc1-n1c(C)cc(/C=C(\C#N)C(=O)NCC2CCCO2)c1C (stereo not given)	59*	-72	-35	56*	nt
O=C(NCc1ccccc1)C(c1ccccc1)N(Cc1ccccc1)C(=O)Cc1ccccc1 (stereo not given)	nt	nt	nt	nt	71*
COc1ccc(Cc2nnc(NC(=O)c3c(-c4ccccc4)noc3C)s2)cc1	6	nt	53*	-36	nt
C[C@@H]1CN([C@H](C)CO)C(=O)c2cc(NC(=O)c3ccncc3)ccc2O[C@@H]1CN(C)Cc1ccccc1	nt	8	nt	nt	-2
SMILES	TROY NFkB inh	LGR2 inh	LMP1 NFkB inh	TWEAK Fn14 block	EWS-Fli inh
COc1ccccc1Cc1c(-c2ccc(Cl)cc2)nc2c(C)cc(Br)cn12	25	-10	nt	60*	37
C[C@@H]1CN([C@H](C)CO)C(=O)c2cc(Br)cnc2O[C@@H]1CN(C)CC1CCCC1	nt	-6	nt	nt	-14
COc1ccc(NC(=O)Nc2ccc3c(c2)C(=O)N([C@@H](C)CO)C[C@H](C)[C@@H](CN(C)S(=O)(=O)c2ccc(Cl)cc2)OCCCC[C@H](C)O3)cc1	nt	-21	nt	nt	22
CO[C@H](CN(C)S(=O)(=O)c1ccc(Cl)cc1)[C@H](C)CN(C(=O)Nc1ccccc1F)[C@@H](C)CO	nt	1	nt	nt	-6
C[C@H]1CN([C@@H](C)CO)C(=O)Cc2cc(NS(=O)(=O)c3cccs3)ccc2O[C@@H]1CN(C)S(=O)(=O)c1cccs1	nt	-1	nt	nt	1
O=C(N[C@H]1CC[C@H](CCn2cc(-c3ccccc3)nn2)O[C@H]1CO)c1ccccc1F	nt	-2	nt	nt	32
C/C=C/c1ccc([C@H]2[C@@H](CO)N[C@@H]2CNC(=O)C2CCCCC2)cc1	nt	-13	nt	nt	nt
COc1ccc2cc(C(=O)NCc3ccccc3)c(=Nc3ccc(C(=O)O)cc3)oc2c1	-46	-37	-7	59*	17
Cc1ccc(NC(=O)COC(=O)c2c(-c3ccccc3)noc2C)cc1	12	12	6	3	-2
NNc1ccc2c(C(F)(F)F)cc(C(F)(F)F)nc2n1	-4	15	-3	16	13
CCS(=O)(=O)c1ncc(Cl)c(C(=O)Nc2ccccc2OC)n1	73*	12	-19	95*	?
Oc1ccc(/C=N/Nc2nc(-c3ccc(Cl)cc3)cc(C(F)(F)F)n2)cc1	45	nt	-2	79*	6
CN(Cc1ccc(OC(F)F)cc1)C(=O)c1cccc(S(=O)(=O)N2CCN(c3ccccc3)CC2)c1	37	0	23	73*	15
Oc1ccccc1-c1cc(-c2ccc3c(c2)OCCO3)n[nH]1	58*	nt	-12	71*	nt
COc1ccc(N2CCN(CCNC(=O)CCCn3c(=O)[nH]c4cc(Cl)ccc4c3=O)CC2)cc1	18	14	81*	1	nt
COc1ccccc1NC(=O)COc1ccc(/C=N/NC(=O)CSCc2ccc(Cl)cc2)cc1	51*	nt	8	33	nt
CCc1ccc(-c2nn(-c3ccccc3)cc2C2SCC(=O)N2Cc2ccco2)cc1 (stereo not given)	1	nt	-23	53*	nt
COc1cc(-c2cnc3c(NC(C)=O)cc(-c4ccc(N5CCN(C)CC5)cc4)cn23)cc(OC)c1OC	63*	22	nt	54*	17
CCn1c(C)nc2cc(-c3nc4n(n3)Cc3ccccc3-4)ccc21	nt	nt	86*	105*	nt
Cc1ccc(-c2nc3n(n2)Cc2ccccc2-3)cc1	58*	nt	15	94*	nt
CCCNC(=O)N1CC2(CCN(C(=O)C3CCC3)CC2)c2c([nH]c3cc(OC)ccc23)[C@@H]1CO	nt	6	nt	nt	1
COc1cccc(-c2sc3ccccc3c2-c2ccc(OCCN(C)C)cc2)c1	23	2	89*	-9	11
CCN(c1cccc(C)c1)S(=O)(=O)c1ccc2c(c1)CCN2C(C)=O	35	nt	9	93*	nt
COc1ccc(C2SCCN2C(=O)c2ccc([N+](=O)[O-])cc2)cc1 (stereo not given)	-4	24	42*	-15	8
CC(C)(C)c1ccc(S(=O)(=O)NCc2ccc(C(=O)NCc3ccccn3)cc2)cc1	-2	10	-4	-15	-1
Cc1ccc2nc(NC(=O)c3ccco3)sc2c1	62*	nt	53*	98*	nt
COc1ccc(NC(=O)N(C)C[C@H]2OCCCC[C@H](C)Oc3ccc(N(C)C)cc3C(=O)N([C@H](C)CO)C[C@@H]2C)cc1	nt	-11	nt	nt	-7
